The panel holds about 79,000 compounds, 15% with a hit somewhere; the sample as a whole holds those more often. A number with no mark means an inactive call. Active and inactive are the calls of the source. No stated cut-off is given here; in the data, active means growth inhibition above about 70%; inactive means the rest.
Assay: NCI Yeast Anticancer Drug Screen. Data for the rad14 strain (AID 159);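 further: 0% = growth of vehicle-treated control cultures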
Conditions: S. cerevisiae rad14 strain growth inhibition, hits give high values
Experimental: Growth inhibition of yeast strains with defined genetic alterations is measured as a screen for potential anti-cancer activity. Selected strains with alterations in DNA damage repair or cell cycle control were exposed to compounds and growth inhibition was measured relative to vehicle treated controls. The strain used in this assay is rad14

## Cc1sc2ccc3ccccc3c2[n+]1C
At 1.2 µM
  growth inhibition: -34%
At 3.7 µM
  growth inhibition: -22%
At 11.0 µM
  growth inhibition: -29%
At 33.0 µM
  growth inhibition: -28%
At 100.0 µM
  growth inhibition: 85% (active)

## O=C1CSC(c2cccc(Cl)c2)N1c1ccc(-c2ccc(-n3c(-c4ccccc4)nc4ccccc4c3=O)cc2)cc1 (stereo not given)
At 1.2 µM
  growth inhibition: 7%
At 3.7 µM
  growth inhibition: 9%
At 11.0 µM
  growth inhibition: 15%
At 33.0 µM
  growth inhibition: 32%
At 100.0 µM
  growth inhibition: 47%

## COc1cccc(/C=N/C(/N=C/c2cccc(OC)c2O)c2cccc(OC)c2O)c1O
At 1.2 µM
  growth inhibition: 1%
At 3.7 µM
  growth inhibition: 6%
At 11.0 µM
  growth inhibition: 19%
At 33.0 µM
  growth inhibition: 73% (active)
At 100.0 µM
  growth inhibition: 99% (active)

## O=[n+]1c2ccccc2n([O-])c2cc(Br)ccc21
At 1.2 µM
  growth inhibition: 36%
At 3.7 µM
  growth inhibition: 56%
At 11.0 µM
  growth inhibition: 95% (active)
At 33.0 µM
  growth inhibition: 100% (active)
At 100.0 µM
  growth inhibition: 98% (active)

## CC(=O)Nc1ccc(/C=C/[N+](=O)[O-])cc1
At 1.2 µM
  growth inhibition: 2%
At 3.7 µM
  growth inhibition: 11%
At 11.0 µM
  growth inhibition: 18%
At 33.0 µM
  growth inhibition: 40%
At 100.0 µM
  growth inhibition: 99% (active)

## COc1cc2cc3c4cc(OC)c(OC)cc4cc[n+]3c(C)c2cc1OC
At 1.2 µM
  growth inhibition: -27%
At 3.7 µM
  growth inhibition: -22%
At 11.0 µM
  growth inhibition: -31%
At 33.0 µM
  growth inhibition: -26%
At 100.0 µM
  growth inhibition: -27%

## S=C1SCN(C2CCCCC2)CN1C1CCCCC1
At 1.2 µM
  growth inhibition: -31%
At 3.7 µM
  growth inhibition: -25%
At 11.0 µM
  growth inhibition: -24%
At 33.0 µM
  growth inhibition: 2%
At 100.0 µM
  growth inhibition: 45%

## CCOC(=O)c1ccc(NC(=O)O/N=C(/Cl)C(C)C)cc1
At 1.2 µM
  growth inhibition: -4%
At 3.7 µM
  growth inhibition: -5%
At 11.0 µM
  growth inhibition: -2%
At 33.0 µM
  growth inhibition: 2%
At 100.0 µM
  growth inhibition: 99% (active)

Source: PubChem BioAssay (NCI)
